Bioassay records deposited in PubChem by several laboratories.
MPTP block = blocks calcium-induced mitochondrial swelling | isolated mouse mitochondria, Ca2+ swelling absorbance, 30 min | inhibition, % at 10 µM | 360,000 tested, 1.4% active;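 active = inhibition of 50% or more, scaled per plate between neutral and stimulator controls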
Beta cell apopt = beta cell apoptosis inhibition | INS-1E cytokine-induced death, ATP luminescence, 48 h; percent of positive-control rescue, neutral wells zero | protection from apoptosis, % (no concentration beside the values) | 300,000 tested, 0.8% active;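 active = Every replicate reaches about 75%, or at least half do and their mean reaches it too, limit read from the data; inconclusive = At least half of replicates reach the limit but their mean does not; inactive = Under half of replicates reach the limit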;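 note: higher means more ATP so stronger rescue from cytokine killing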
Mdm2-MdmX inh = inhibitors of human Mdm2/MdmX interaction | SaOS-2 split-luciferase Mdm2/MdmX complementation, luminescence | inhibition, % at 8 µM | 330,000 tested, 3% active | AID 485346;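 active = inhibition of at least 50% at 8 µM in the primary screen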
Target sequence (O15151 whole entry, looked up): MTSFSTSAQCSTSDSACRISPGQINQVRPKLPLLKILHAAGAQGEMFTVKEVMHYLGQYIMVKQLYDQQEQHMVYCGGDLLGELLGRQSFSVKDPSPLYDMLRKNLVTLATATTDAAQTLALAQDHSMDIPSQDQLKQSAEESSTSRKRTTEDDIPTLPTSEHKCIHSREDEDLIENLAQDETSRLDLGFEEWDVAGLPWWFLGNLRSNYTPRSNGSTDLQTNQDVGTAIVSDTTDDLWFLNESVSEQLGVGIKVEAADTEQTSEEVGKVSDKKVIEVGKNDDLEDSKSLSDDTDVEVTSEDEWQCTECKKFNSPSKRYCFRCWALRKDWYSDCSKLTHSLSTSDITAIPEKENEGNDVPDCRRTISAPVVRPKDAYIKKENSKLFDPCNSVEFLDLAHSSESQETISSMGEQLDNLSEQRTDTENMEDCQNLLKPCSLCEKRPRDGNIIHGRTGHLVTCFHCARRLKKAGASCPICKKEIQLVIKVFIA
Target sequence (Q00987 whole entry, looked up): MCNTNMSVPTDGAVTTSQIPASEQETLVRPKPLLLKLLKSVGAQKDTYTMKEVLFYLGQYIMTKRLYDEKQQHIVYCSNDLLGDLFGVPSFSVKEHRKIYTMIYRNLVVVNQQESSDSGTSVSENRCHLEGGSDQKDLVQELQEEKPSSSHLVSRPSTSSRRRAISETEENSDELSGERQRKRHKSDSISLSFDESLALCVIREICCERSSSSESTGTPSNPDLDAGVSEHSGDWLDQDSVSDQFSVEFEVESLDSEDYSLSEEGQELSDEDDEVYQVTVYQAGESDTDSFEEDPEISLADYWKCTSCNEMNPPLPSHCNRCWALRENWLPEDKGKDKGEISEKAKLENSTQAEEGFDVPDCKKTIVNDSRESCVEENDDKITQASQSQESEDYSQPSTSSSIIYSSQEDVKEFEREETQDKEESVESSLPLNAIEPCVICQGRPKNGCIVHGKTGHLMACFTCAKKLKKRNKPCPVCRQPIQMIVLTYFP
Calb FLC = affects C. albicans growth with fluconazole; C. albicans CaCi-2 (fluconazole-resistant clinical isolate) + fluconazole, Alamar Blue growth, 48 h; growth inhibition, % (no concentration beside the values); 300,000 tested, 0.57% active; AID 1979;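 active = growth inhibition above about 58% in most replicates, limit read from the data, passing the limit was not always enough; inconclusive = exactly half the replicates above a set limit; inactive = most replicates below a set limit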;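 note: all wells also contain fluconazole at 8 µg/ml as a sub-toxic cotreatment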
CSC inhib = blocks cancer stem cells; cancer stem cell-like cells viability, luminescence; inhibition, % at 7.5 µM; 300,000 tested, 1.1% active; AID 2717; in the data active = inhibition above about 75%; inconclusive = no clear call, values can overlap the other calls; tested in HMLE shEcad cells
Mdm2-MdmX conf = confirmation of human Mdm2/MdmX interaction inhibitors; shares compounds with Mdm2-MdmX inh; Mdm2-MdmX binding, luminescent assay; inhibition, % at 8 µM; 10,000 tested, 55% active; AID 489028; in the data active = inhibition above about 40%
FLuc counter = full-length luciferase inhibition in Mdm2/MdmX counter-screen. 6,200 tested, 77% active. shares compounds with Mdm2-MdmX inh. inhibition, % at 8 µM. AID 504607. SaOS-2 full-length luciferase counterscreen, luminescence;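 active = mean inhibition at 8 µM reaching about 37%, which flags the compound as non-specific, limit read from the data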;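 note: p53-null SaOS-2 cells with luciferase driven by a doxycycline-inducible promoter; compound on cells about two nights before reading with doxycycline added after day one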
Numbers stand for hits; n = inactive; u = inconclusive; x = no result shown. An excerpt weighted towards active compounds, which were near 4.8% of everything screened.

SMILES | MPTP block | Beta cell apopt | Mdm2-MdmX inh | Calb FLC | CSC inhib | Mdm2-MdmX conf | FLuc counter
COc1cccc(-c2cc(CNC(=O)[C@H]3O[C@@H](n4ccc(=O)[nH]c4=O)[C@H](O)[C@@H]3O)no2)c1 | n | x | x | x | x | x | x
C/C(=N\NC(=O)c1nnn(-c2nonc2N)c1-c1cccs1)c1ccc(C)cc1 | n | n | 70.6 | n | n | n | x
COc1cccc(-c2oc3c(c2C(=O)OCCN(C)C)C(O)CCC3)c1 (configuration not stated) | n | x | x | x | x | x | x
Cc1cccc(OCC(=O)NC(=S)Nc2ccccc2N2CCOCC2)c1C | n | n | 73 | n | n | n | x
COc1ccccc1/C=C\C(=O)NCC(=O)N/N=C/c1cccc(OC)c1O | n | n | 51.0 | n | n | n | x
CN1CCN(C(c2ccc(C(F)(F)F)cc2)c2ccc3cccnc3c2O)CC1 (configuration not stated) | x | 80.5 | 74.2 | 97.4 | 98.1 | 73.3 | n
Cc1cccc(OCC(=O)NCC(=O)N/N=C/c2ccc(O)cc2O)c1 | n | n | n | n | n | x | x
CCN(CC)S(=O)(=O)c1cc(NC(=O)CSCc2c(C)noc2C)ccc1C | n | n | n | x | n | x | x
CCc1ccccc1N(CC(=O)N1CCc2ccccc2C1)S(C)(=O)=O | n | n | n | n | n | x | x
CC(=O)c1c(C)oc2ccc(N(C(C)=O)S(=O)(=O)c3ccc(Cl)c([N+](=O)[O-])c3)cc12 | n | n | 98 | n | n | 95 | 57
Cc1ccc(N=C2C(=O)Nc3ccccc32)cc1 | n | n | n | n | n | x | x
CN(C)/C=C/C(=O)c1ccc(N2CCN(c3ncc(C(F)(F)F)cc3Cl)CC2)cc1 | n | n | 91.7 | n | n | n | x
Cc1ccc(S(=O)(=O)CCOC(=O)CNC(=O)OCc2ccccc2)cc1 | n | x | x | x | x | x | x
CC1(c2nnnn2-c2ccc3c(c2)OCCO3)CCC(=O)N1CCc1c[nH]c2ccccc12 (configuration not stated) | n | x | x | x | x | x | x
COc1c(OC)c(O)c2c(=O)c(O)c(-c3ccccc3)oc2c1OC | n | n | 81 | n | n | n | x
COC(=O)c1ccc(N2CCN(C)CC2)c(NC(=O)COc2cccc(C)c2)c1 | n | n | n | n | n | x | x
Oc1c(C(c2ccccc2Cl)N2CCCC2)ccc2cccnc12 (configuration not stated) | n | 92.0 | 68.6 | 105.2 | n | 63.0 | n
COc1c(Cl)cc(Cl)cc1CNc1ccc(S(N)(=O)=O)cc1 | n | x | n | n | n | x | x
Cc1ccc(S(=O)(=O)Nc2cccc3c2O[C@H](CN(C)Cc2ccc(-c4ccccc4)cc2)[C@@H](C)CN([C@H](C)CO)C3=O)cc1 | n | n | 53 | x | x | n | x
O=C(NCc1ccncc1)[C@@H]1CCCN1C(=O)[C@H]1CCCN1 | n | x | x | x | x | x | x
O=C(NC(Cc1ccccc1)C(=O)O)/C(=C/c1cccc([N+](=O)[O-])c1)NC(=O)c1cccc(Br)c1 (configuration not stated) | n | x | n | n | n | x | x
CCc1cccc2c1Sc1ccccc1CC2N1CCNCC1 (configuration not stated) | n | x | 71.2 | n | 79.0 | n | x
CCN(CC)S(=O)(=O)c1ccc(-c2nnc(SCC(=O)N3CCOCC3)o2)cc1 | n | n | n | n | n | x | x
C=CCn1c(O)c(N=NC(=S)Nc2cccc(OC)c2)c2ccccc21 | n | n | 58 | n | n | 40 | 48
Cn1cc(C(=O)N/N=C/c2ccc3c(c2)OCO3)c2ccccc21 | n | n | 66 | n | n | 44 | 64
SMILES | MPTP block | Beta cell apopt | Mdm2-MdmX inh | Calb FLC | CSC inhib | Mdm2-MdmX conf | FLuc counter
O=c1oc2ccccc2cc1-c1csc(Nc2nc3c(F)cccc3s2)n1 | n | x | 70.3 | n | n | 70.0 | 107.0
CCCS(=O)(=O)NC(=O)C1(C)CCN(C(=O)CSc2ccccc2)C1 (configuration not stated) | n | x | x | x | x | x | x
COc1ccc(C2c3ccc4ccccc4c3Oc3ncn(CCO)c(=N)c32)cc1OC (configuration not stated) | n | n | 57.9 | n | n | n | x
COc1cc(-c2cc(C(=O)Nc3ccc(C)c(S(=O)(=O)N4CCOCC4)c3)c3ccccc3n2)cc(OC)c1OC | n | n | 52 | x | n | n | 73
Cc1ccc(C)c(SCC(=O)NC(=O)NC2CCCC2)c1 | n | x | n | x | x | x | x
Oc1ccc(Nc2nc(-c3ccccc3)nc3ccccc23)cc1 | n | n | n | n | n | x | x
CCOC(=O)CN1N=C(c2ccc(Cl)cc2)CCC1=O | n | n | n | n | n | x | x
CC1CCCC(C)N1C(=O)CSc1ncccn1 (configuration not stated) | n | n | n | n | n | x | x
O=C(NCc1ccccc1Cl)c1[nH]c(C(F)(F)F)nc1-c1ccccc1 | n | x | x | x | x | x | x
c1ccc(CCCCN2C(Nc3ccccc3)=NC[C@@H]2Cc2ccccc2)cc1 | n | n | n | x | n | x | x
CC(C)NC(=O)N(C)C[C@H]1Oc2ccc(NC(=O)C3CC3)cc2C(=O)N([C@H](C)CO)C[C@@H]1C | n | n | n | x | n | x | x
CCc1ccc(/C=N/NC(=O)c2cc(C3CC3)nc3ccc(Br)cc23)s1 | n | n | 63 | n | n | 55 | 54
Clc1ccc(C2=Nn3c(nnc3-c3n[nH]c4c3CCC4)SC2)cc1Cl | n | n | 89 | n | n | 69 | n
CC(=O)c1cccc(NC(=S)N2CCN(CCN3C(=O)c4cccc5cccc(c45)C3=O)CC2)c1 | n | n | 65.5 | n | n | n | x
CCc1nc(N2CCCCC2)c2oc3ccccc3c2n1 | n | n | n | n | n | x | x
COC(=O)C1=C(C)N(Cc2ccccc2)C(=O)N[C@H]1c1cccc(C(F)(F)F)c1 | n | n | n | n | n | x | x
COc1ccc(/C=C/C(=O)c2ccc3c(c2)OCO3)cc1OC | n | n | n | x | n | x | x
CC(=O)c1cccc(N/C=C\C(=O)c2ccc(C)cc2)c1 | n | n | x | n | n | x | x
O=C(COc1ccccc1F)Nc1cc(S(=O)(=O)Nc2cccc(Cl)c2)ccc1O | n | n | n | x | x | x | x
CC(C)[C@H](CO)N(Cc1cccc(F)c1)c1nc(Nc2cccc(Cl)c2)c2ncn(C(C)C)c2n1 | n | n | 55 | n | n | n | x
Nn1c(COc2ccccc2F)nnc1SCC(=O)NC1CC1 | n | n | n | n | n | x | x
Cc1ccc(C(=O)Nc2ccc(NC(=O)c3cccs3)cc2)cc1[N+](=O)[O-] | n | n | 87 | n | n | n | 107
Cc1cc(C(=O)CCl)c(C)n1-c1cccc([N+](=O)[O-])c1 | n | n | 69 | n | n | n | 60
Cc1nc(/C(N)=N/OC(=O)c2c(-c3ccccc3Cl)noc2C)cs1 | n | n | 93 | n | n | 76 | 96
NC(=S)c1csc(CCNC(=O)c2ccccc2)n1 | n | x | x | x | x | x | x
